# rTrxR1 inhibitor – inhibitors of rat thioredoxin reductase 1; O89049; recombinant rTrxR1, NADPH fluorescence consumption, selenite substrate; Potency, µM (doses to about 114 µM), for inactives: top-dose activity change, negative = inhibition, most hits filed as inhibitors; 390,000 tested, 1% active; AID 588453; also: nearly all actives have a fitted effect of over 65% in size
#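 Rat TrxR1 (90 nM in the dispensed reagent) was pre-reduced with 400 uM NADPH for 5 min at room temperature, then incubated with compound for 15 min. After 400 uM selenite was added, NADPH fluorescence (Ex 340/Em 450 nm) was followed for 8 min.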
# TrxR1 substrate – is turned over as a substrate by rat TrxR1. O89049. purified TrxR1 substrate turnover, NADPH consumption readout. Potency, µM (doses to about 114 µM), without a hit: at the highest dose activity change, negative = substrate turnover. 390,000 tested, 0.01% active. AID 588456; also: nearly all actives have a fitted effect of over 50% in size
#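 Rat TrxR1, dispensed at 90 nM, was prereduced with 400 uM NADPH (final) for 5 min at ~22 deg C, then incubated with compound 15 min before 400 uM selenite. A first-read NADPH fluorescence drop versus no-compound background flagged substrates.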
# KAT2A inh – GCN5L2 (KAT2A) acetyltransferase inhibition; GCN5L2 HAT assay, ThioGlo1 CoA-SH fluorescence; Q92830; Potency, µM (doses to about 58.9 µM), without a hit: at the top dose activity change, negative = inhibition, hits mostly inhibitors; 390,000 tested, 0.21% active
#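 Enzyme at 20nM final was mixed with library compounds for 15 min at room temperature. Peptide H3(1-25) at 75uM, acetyl-CoA at 70uM and ThioGlo1 at 50uM were then added. Plates were read immediately and after 20 min (Ex340nm/Em540nm).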
# VDR inhibitor – vitamin D3 receptor (human) inhibition | P11473 | VDR-SRC2-3 peptide fluorescence polarization, 2 h | Potency, µM, for inactives: max response, negative = inhibition, hits mostly inhibitors | 400,000 tested, 0.93% active | AID 504847
# Target sequence (P11473 whole entry, looked up): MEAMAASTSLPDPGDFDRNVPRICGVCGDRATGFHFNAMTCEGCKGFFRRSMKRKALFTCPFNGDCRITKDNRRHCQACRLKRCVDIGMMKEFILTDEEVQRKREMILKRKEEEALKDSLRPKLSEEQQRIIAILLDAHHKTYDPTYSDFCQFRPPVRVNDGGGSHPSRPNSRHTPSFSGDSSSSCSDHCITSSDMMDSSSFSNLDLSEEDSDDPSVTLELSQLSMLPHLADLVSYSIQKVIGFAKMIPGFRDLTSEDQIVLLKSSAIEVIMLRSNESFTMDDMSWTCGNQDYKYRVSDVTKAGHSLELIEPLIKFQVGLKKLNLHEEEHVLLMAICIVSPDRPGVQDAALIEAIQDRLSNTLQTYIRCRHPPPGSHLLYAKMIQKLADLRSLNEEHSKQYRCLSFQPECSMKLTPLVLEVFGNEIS
#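 Reagent solutions, kept cold and dark, are dispensed first; compounds are then pinned in at 23 nl, plates briefly spun, and incubated 2 h at ambient temperature. Inhibition of VDR–SRC2-3 peptide binding is read by fluorescence polarization.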
# * marks the source's active call; other numbers are inactive results; ? = inconclusive; . = not tested or not shown; ! = not active in a repeat; [ ] = another dose, or the depositor's remark. An excerpt weighted towards active compounds, which were near 1.8% of everything screened. Calls follow the shape of the dose curve; as a rule, active = well fitted curve in the direction sought with a large enough effect; inconclusive = small, poorly fitted or top-dose-only effect, or another doubt; inactive = no such curve, though single readings can be large; an effect the other way counts as inactive or inconclusive. % is scaled to controls: 0 for no effect and ±100 for the full control effect; potency is read from the fitted curve at half-maximal effect.
SMILES,rTrxR1 inhibitor,TrxR1 substrate,KAT2A inh,VDR inhibitor
Cc1ccc(CN2C(=O)C(O)(c3c[nH]c4ccccc34)c3cc(Cl)ccc32)cc1 (configuration not stated),-1.1%,-6.5%,-7.4%,-6.9%
COP(=O)(OC)OC(c1ccc(Cl)cc1)P(=O)(OC)OC (configuration not stated),.,.,4.4%,2.2%
CCCC(=O)NC(=S)Nc1cccc(NC(=O)c2ccccc2)c1,22.4µM*,-1.9%,-0.5%,21.3%
Cc1ccc(-c2ccc(CCC(=O)O)o2)cc1,22.4µM*,11.3%,-23.6%,?
CCN1C(=O)[C@H]2[C@@H](c3ccc(-c4ccc(OC)cc4)c(OC)c3)N[C@@](Cc3ccccc3)(C(=O)OC)[C@H]2C1=O,42.8%,23.9%,-7.5%,-12.6%
Cn1c(=O)c([N+](=O)[O-])c(-n2ccnc2)c2ccccc21,10µM*,11.5%[57.1 µM],-2.8%,20µM*
COc1cccc(/C=N/N2C(=O)CSC2=S)c1O,17.8µM*,-12.8%,-10.2%,?
CCOC(=O)C1(C)Oc2ccccc2C(C(=O)OC)=C1C(=O)OC (configuration not stated),31.6µM*,1.7%,-6.6%,?
O=C(NCC1(c2ccccc2)CCCC1)C(=O)Nc1cccc(C(F)(F)F)c1,23.9%,0.2%,-6.4%,18.0%
C1=Cc2ccccc2/C1=C\c1cc[cH-]c1.[Fe+2].c1cc[cH-]c1,3.16µM*,1.5%,.,.
Fc1cc(F)c(F)c(SCCc2ccncc2)c1F,?,0.5%,.,50.1µM*
CCOc1ccc(NC(=O)c2nc(S(=O)(=O)Cc3ccc(C)cc3)ncc2Cl)cc1,?,-4.7%,.,.
Cc1cc(C)cc(Cn2ncc(Cl)c(Cl)c2=O)c1,6.31µM*,3.8%,-1.1%,?
Cc1cccc(N2C(=O)/C(=C\c3ccc(OC(F)F)cc3)c3ccccc3C2=O)c1,?,-11.8%,-27.2%,35.5µM*
CCOc1ccc2c(c1)C(NC(C)=O)C(=O)N2CCN1CCOCC1 (configuration not stated),9.8%,6.7%,9.9%,79.4µM*
CC(C)(C=O)C1=CC(=O)c2ccccc2C1=O,44.7µM*,11.8%,-10.1%,44.7µM*
Cc1nc2[nH]c(=S)[nH]c(=O)c2nc1C,-40.6%,1.4%[57.1 µM],.,-18.1%
CNC(=S)NNc1ccccc1[N+](=O)[O-],2.2%[57.1 µM],-11.7%,-8.7%,70.8µM*
CCOc1cc(/C=C2\C(=O)N(CCc3ccc(OC)c(OC)c3)C(C)=C2C(=O)OC)ccc1O,?,-3.8%,-10.4%,-19.9%
COc1ccc(C(=O)CCN2CCN(c3ccc(OC)cc3)CC2)cc1,2.82µM*,-4.6%[57.1 µM],0.7%,?
CC(C)Cc1nnc(NS(=O)(=O)c2ccc([N+](=O)[O-])cc2)s1,7.8%[57.1 µM],-10.5%,?,6.2%
Cc1ccc(/C=C/C(=O)N2CCc3ccccc32)o1,3.16µM*,-4.7%,-18.8%,?
Clc1ccc(N=c2ssnc2Cl)nc1,-3.0%[57.1 µM],-3.6%[57.1 µM],-1.0%,5.62µM*
CSc1ccc(/C=C2\C=Cc3ccc([N+](=O)[O-])cc32)cc1,?,-8.2%,.,.
O=C(O)CCN1CC2([N+](=O)[O-])C=CC(=O)C([N+](=O)[O-])(C1)C2CC(=O)c1ccccc1 (configuration not stated),14.1µM*,-10.6%,-6.0%,-14.2%
SMILES,rTrxR1 inhibitor,TrxR1 substrate,KAT2A inh,VDR inhibitor
O=C1CS(=O)(=O)N(Cc2ccc(F)cc2)c2ccccc21,44.7µM*,-5.8%,-5.6%,79.4µM*
CC(=O)N=c1sc2nc3ccccc3nc2n1N(C(C)=O)C(C)=O,39.8µM*,9.7%,-4.2%,?
Cc1ccc(/C=C2\C(=O)Nc3ccccc32)o1,17.8µM*,1.0%,5.4%,-22.0%
CCCCNC(=O)Cn1nc(N2CCN(c3ccccc3OC)CC2)ccc1=O,9.2%[57.1 µM],1.9%[57.1 µM],-0.8%,5.4%
Cc1ccc(N2C(=O)CC(Sc3ccccc3C(=O)O)C2=O)c([N+](=O)[O-])c1 (configuration not stated),79.4µM*,-2.8%,3.6%,-9.3%
O=C(Nc1nc(-c2cccs2)cs1)C1CC(=O)N(c2ccc3c(c2)OCCO3)C1 (configuration not stated),6.6%,-6.3%,.,0.3%
COC(=O)C(CC(=O)c1ccc(Br)cc1)n1cccn1 (configuration not stated),8.91µM*,10.2%,-2.7%,-11.4%
Cc1ccc(Cl)c2c1N[C@@H](c1ccc(C(=O)O)cc1)[C@H]1CC=C[C@@H]21,-2.7%,-0.4%,-6.7%,-30.0%
c1cc2c(cc1Cc1cncc(Cc3ccc4c(c3)OCO4)c1)OCO2,23.2%,2.7%,.,.
COC(=O)c1cc(NC(=S)NC(=O)c2ccccc2)ccc1N1CCOCC1,28.2µM*,-14.9%,0.7%,-4.0%
CN(N=O)c1ccc(/C=C2\C=Cc3ccccc32)cc1,3.6%,-2.8%,.,.
C[C@H](C(=O)OCO/N=[N+](\[O-])N1CCCC1)c1cccc2ccccc12,17.8µM*,-10.1%,.,-23.5%
CN(C(=O)c1ccncc1)c1nnc(-c2ccccn2)s1,?,18.6%,-2.3%,1.2%
Cc1cc(Oc2nc3ccccn3c(=O)c2/C=C(\C#N)c2nc3ccccc3s2)ccc1Cl,-9.5%,27.5%,1.7%,-27.1%
C/C=C\C(=O)N(CC)c1ccccc1C,.,.,0.0%[21.4 µM],9.7%
Cn1cccc1C(=O)N1CCC2(CC1)CCN(c1ncccn1)CC2,.,.,3.2%,-13.9%
COc1ccccc1NC(=O)CCCCCN1C(=O)c2cccc([N+](=O)[O-])c2C1=O,-3.7%,-13.6%,-3.2%,-11.8%
O=C(NCCCc1cnc[nH]1)NCCCN(Cc1ccc(Cl)cc1)c1ccc(Br)cn1,18.5%,-4.6%,.,0.6%
CC(C)CC1=NN2C(=N)/C(=C\c3coc4ccccc4c3=O)C(=O)N=C2S1,-18.0%,-0.5%,-5.4%,79.4µM*
CCCCCC(=O)Nc1cccc(C2=NOC3(C2)C[C@H](C(N)=O)N(C(=O)CC#N)C3)c1 (some centres not stated),.,.,-2.1%,.
COc1ccc(Cl)c(Cn2cnc3c(cnn3C(C)(C)C)c2=O)c1F,3.5%,4.6%,.,.
C/C=C\C=C/C(=O)Nc1cccc(C2=NOC3(C2)C[C@@H](C(N)=O)N(C(=O)CCCCC)C3)c1 (some centres not stated),14.1µM*,4.2%,-12.6%,?
C[n+]1ccc(/C=C/c2cc[n+](C)c3ccccc23)c2ccccc21,-26.5%,6.2%,.,.
COCC(C)OC(=O)/C(C#N)=C\c1coc2ccc(C)cc2c1=O (configuration not stated),28.2µM*,7.1%,-3.4%,?
NC1(C(=O)O)C[C@H](C(=O)O)[C@H](C(=O)O)C1 (some centres not stated),.,.,-8.6%,1.9%
SMILES,rTrxR1 inhibitor,TrxR1 substrate,KAT2A inh,VDR inhibitor
Cc1ccc(S(=O)(=O)N2CCOCC2)cc1NC(=O)c1cc(-c2ccccn2)nc2ccccc12,19.7%,6.5%,2.2%,-5.0%
CN(C)CCCNC(=O)C[C@H]1C[C@H](C(=O)N2CCCCC2)[C@@]2(CCc3ccccc3)c3[nH]c4cc(-c5ccco5)ccc4c3CCN2C1=O,6.1%,16.9%,1.1%,8.0%
NN/C(=C\[N+](=O)[O-])Nc1ccccc1,15.8µM*,0.3%,-4.1%,-12.5%
CC(C)c1ccc(S(=O)(=O)/N=C2/C=C(Sc3ncn[nH]3)C(=O)c3ccccc32)cc1,?,14.1µM*,?,10µM*
CC1=NOC(=O)/C1=C\c1ccc(-c2ccc(Br)cc2C(=O)O)o1,-7.2%[57.1 µM],0.9%[57.1 µM],?,79.4µM*
Cc1cc(OC(=O)c2cccc(Br)c2)c([N+](=O)[O-])c(=O)[nH]1,-3.1%,-1.4%,-4.0%,-9.8%
O=c1cc(-c2ccccc2F)[nH]c2cc3c(cc12)OCO3,12.0%[57.1 µM],78.2%[57.1 µM],-10.7%,3.9%
CCCN1CCN(c2ncnc3sc(C(=O)Nc4ccc(C(C)C)cc4)c(C)c23)CC1,-5.2%[57.1 µM],-9.0%[57.1 µM],2.0%,1.8%
CCc1ccc(NC(=O)c2ccc(F)c(S(=O)(=O)NCc3ccc(Cl)c(Cl)c3)c2)cc1,-5.0%[57.1 µM],-10.3%[57.1 µM],-3.5%,10.7%
